Pf growth 48h: inhibits P. falciparum growth in the first generation, 48 h. Potency, µM (top dose mostly 28.7 µM), inactives show top-dose activity change, negative = inhibition, most hits filed as inhibitors. P. falciparum luciferase growth in erythrocytes, 48 h. actives 5.9% (n = 310,000)
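Compounds are pin-transferred into medium, infected erythrocytes (2% hematocrit, 0.1% parasitemia final) are added, and plates sit one parasite generation at 37 C in 5% CO2. Detection reagent is then added and luminescence measured.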
Vaccinia Venus: vaccinia inhibition (Venus reporter); Vaccinia virus Venus reporter expression, fluorescence; Potency, µM (series often up to 36.5 µM), without a hit: top-dose activity change, negative = inhibition, hits mostly inhibitors; actives 0.46% (n = 330,000); calls by dose curve; tested in A549 cells; further: nearly all actives have a fitted effect of over 30% in size
AMA1-RON2 inh: AMA1-RON2 (P. falciparum) interaction inhibition; AlphaScreen AMA1-biotinylated RON2 peptide binding; Potency, µM (highest dose often 58.2 µM), for inactives: at the highest dose activity change, negative = inhibition, usual class: inhibitors; actives 0.2% (n = 360,000);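 further: 0% = vehicle wells and -100% = peptide control; nearly all actives have a fitted effect of over 45% in size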
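AMA1 (3D7) with his tag at 25 nM final met compounds first, then biotinylated RON2 peptide at 25 nM; detection used donor plus acceptor beads, 10 µg/mL apiece, read by AlphaScreen after 30 min at room temperature.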
Vaccinia mCherry: inhibitors of vaccinia virus infection (mCherry reporter signal); actives 0.63% (n = 310,000); Vaccinia virus mCherry reporter infection, fluorescence; Potency, µM (highest dose often 36.5 µM), inactives show at the top dose activity change, negative = inhibition, most hits filed as inhibitors; AID 720579; calls by dose curve; tested in A549 cells; further: nearly all actives have a fitted effect of over 35% in size
Pf growth 96h: inhibits malaria parasite growth, 96 h; Potency, µM (highest dose often 28.7 µM), for inactives: at the highest dose activity change, negative = inhibition, usual class: inhibitors; actives 6.9% (n = 320,000); P. falciparum luciferase reporter growth, 96 h
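Cell-based qHTS: luciferase-tagged P. falciparum in erythrocytes (2% hematocrit, 0.05% parasitemia final) incubated with compounds for 96 hours, 37 C, 5% CO2; luciferase detection reagent then added and luminescence measured.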
* marks the source's active call; other numbers are inactive results; [ ] = another dose, or the depositor's remark. Sampled rows, rich in hits. Any-hit rate of the full collection: about 8.7%. Unless noted, the call rests on the fitted dose curve; in most records, active means well fitted curve in the direction sought with a large enough effect; inconclusive means small, poorly fitted or top-dose-only effect, or another doubt; inactive means no such curve, though single readings can be large; an effect the other way counts as inactive or inconclusive. Unless noted, on the % scale 0 is the no-effect control and ±100 the full control effect; potency means the concentration at half of the fitted maximal effect.

How did O=C1CCN(Cc2cccc(C(F)(F)F)c2)CCN1Cc1ccccn1 do in these assays?
Vaccinia Venus: 3%; Vaccinia mCherry: -7%

Results for CC(=O)Nc1ccccc1-c1nc(CNC(=O)c2ccc(-n3cccn3)cc2)c(C)o1 ?
Vaccinia Venus: 1%; Vaccinia mCherry: -13%

How did CC(C)(C)NC(=O)CSc1nc(Cc2ccccc2)nc2ccccc12 do in these assays?
Pf growth 48h: -17%; AMA1-RON2 inh: 5%; Pf growth 96h: 13µM*

How did COc1ccc(OCC(=O)Nc2ccc3c(c2)C(=O)NC3=O)cc1 do in these assays?
Pf growth 48h: 21%; AMA1-RON2 inh: -11%; Pf growth 96h: 12µM*

What do the screens show for `Cn1c(=O)c2c(nc(CN3CCN(C(=O)c4ccco4)CC3)n2CCc2ccccc2)n(C)c1=O`?
Pf growth 48h: inconclusive; AMA1-RON2 inh: -30%; Pf growth 96h: 6%

What do the screens show for `O=C(NCc1ccccc1)C1=C[C@@H](c2coc3ccccc3c2=O)C[C@@H](OCc2ccc(CO)cc2)O1`?
Pf growth 48h: inconclusive; Vaccinia Venus: -22%; AMA1-RON2 inh: -11%; Vaccinia mCherry: -3%; Pf growth 96h: 4.1µM*

How did CSc1nc2sc3c(c2c(=O)n1Cc1ccccc1)CCC(C(C)(C)C)C3 (stereo not given) do in these assays?
Vaccinia Venus: -7%; Vaccinia mCherry: -8%

How did O=C(CSc1nc2ccccc2c(=O)n1-c1ccc(Cl)cc1)N/N=C/C=C/c1ccccc1[N+](=O)[O-] do in these assays?
Pf growth 48h: inconclusive; Vaccinia Venus: -6%; AMA1-RON2 inh: 67%; Vaccinia mCherry: -9%; Pf growth 96h: 9.3µM*

What do the screens show for `CCNC(=O)NC(=O)CSc1ccc(S(=O)(=O)N2CCCCC2)cn1`?
Pf growth 48h: inconclusive; Vaccinia Venus: -5%; AMA1-RON2 inh: -2%[11.6 µM]; Vaccinia mCherry: -7%; Pf growth 96h: 5.2µM*

What do the screens show for `COC(=O)c1cccc(Nc2c(-c3ccc(O)c(OC)c3)nc3nc[nH]n23)c1`?
Vaccinia Venus: -9%; Vaccinia mCherry: -10%

What do the screens show for `Cc1ccc(S(=O)(=O)N2CCN(Cc3noc(CCC(=O)N4CCCCC4)n3)CC2)c(C)c1`?
Vaccinia Venus: 1%; Vaccinia mCherry: 4%

How did Cc1cccc(C)c1NC(=O)c1ccc2nc(CCc3ccccc3)oc2c1 do in these assays?
Vaccinia Venus: -13%; Vaccinia mCherry: -15%

What do the screens show for `Cc1ccc(Nc2nnc(SCC(=O)Nc3ccccc3[N+](=O)[O-])s2)cc1`?
Pf growth 48h: -15%; Vaccinia Venus: inconclusive; AMA1-RON2 inh: -6%; Vaccinia mCherry: inconclusive; Pf growth 96h: 10µM*

Results for CN(C)C(=O)NC(Nc1cccc([N+](=O)[O-])c1)C(Cl)(Cl)Cl (stereo not given) ?
Pf growth 48h: inconclusive; AMA1-RON2 inh: -8%; Pf growth 96h: 20%

Results for CCn1cnc2cc(NCc3ccc(OC)cc3)ccc21 ?
AMA1-RON2 inh: -1%; Pf growth 96h: 46%

What do the screens show for `CS(=O)(=O)N1CCN(C(=O)COc2ccc3ccccc3c2)CC1`?
Pf growth 48h: 2.1µM*; Vaccinia Venus: -13%; AMA1-RON2 inh: 18%; Vaccinia mCherry: inactive; Pf growth 96h: 17%

How did COCCCNC(=O)CCCCn1c(=O)c2ccccc2n(CC(=O)Nc2ccc(C)cc2C)c1=O do in these assays?
Vaccinia Venus: -11%; Vaccinia mCherry: -8%

What do the screens show for `CCn1c(NC(=S)Nc2ccccc2)nc2ccccc21`?
Pf growth 48h: inconclusive; AMA1-RON2 inh: 58%; Pf growth 96h: 3.3µM*

Results for Cc1onc(-c2c(F)cccc2Cl)c1C(=O)NCc1ccco1 ?
Pf growth 48h: -10%; Vaccinia Venus: -5%; AMA1-RON2 inh: 5%; Pf growth 96h: 1.5µM*

How did Cc1cc(C)c2nc(NNC(=O)c3ccc(S(=O)(=O)N4CC(C)CC(C)C4)cc3)sc2c1 (stereo not given) do in these assays?
Pf growth 48h: 2.6µM*; Vaccinia Venus: inconclusive; AMA1-RON2 inh: 53%; Vaccinia mCherry: inconclusive; Pf growth 96h: 1.9µM*

Results for CCCOC(=O)C1=C(C)CS[C@@H]2[C@H](NC(=O)COc3ccccc3)C(=O)N12 ?
Vaccinia Venus: inconclusive; Vaccinia mCherry: -11%

What do the screens show for `CC(C)CC(=O)Nc1ccc2c(c1)nc(CCN1CCCCC1)n2C`?
Pf growth 48h: inconclusive; Vaccinia Venus: inconclusive; AMA1-RON2 inh: -9%; Vaccinia mCherry: inconclusive; Pf growth 96h: 13µM*

Results for COc1cc(CN2CCC3(CCC(CNC(=O)c4cc(C)nn4C)O3)CC2)ccc1F (stereo not given) ?
Vaccinia Venus: -21%; Vaccinia mCherry: inactive

How did CCCN1CCN(C(=O)CN2C(=O)CC(C)(C)S(=O)(=O)c3ccccc32)CC1 do in these assays?
Pf growth 48h: -17%; Vaccinia Venus: -5%; AMA1-RON2 inh: -18%; Vaccinia mCherry: -13%; Pf growth 96h: 15µM*

Results for CSc1ccccc1C(=O)N1CCc2ccc(NC(=O)c3ccccn3)cc2C1 ?
Vaccinia Venus: -30%; AMA1-RON2 inh: -2%; Vaccinia mCherry: -14%

Results for COc1ccc(NC(=O)Cc2ccccc2)cn1 ?
Pf growth 48h: 33%; Vaccinia Venus: 2%; AMA1-RON2 inh: 3%; Vaccinia mCherry: -3%; Pf growth 96h: 5.2µM*

How did CCNc1nc(NC(C)CC)nc(ON=C(C)C)n1 (stereo not given) do in these assays?
Pf growth 48h: 1.5µM*; Vaccinia Venus: -10%; AMA1-RON2 inh: 2%; Vaccinia mCherry: -30%; Pf growth 96h: 13µM*

Results for Cc1cccc(C)c1NC(=S)N/N=C/c1ccc(OCCC(C)C)cc1 ?
AMA1-RON2 inh: 0%; Pf growth 96h: 3.3µM*

Results for CS(=O)(=O)c1nc(S(=O)(=O)c2ccc(Cl)cc2)c(NCCCn2ccnc2)s1 ?
Pf growth 48h: -14%; Vaccinia Venus: -11%[7.34 µM]; AMA1-RON2 inh: 3%; Vaccinia mCherry: inactive[7.34 µM]; Pf growth 96h: 5.9µM*

Results for O=C(C1CCN(S(=O)(=O)c2ccc(Br)s2)CC1)N1CCN(c2cccc(C(F)(F)F)c2)CC1 ?
Vaccinia Venus: -27%; Vaccinia mCherry: inconclusive

Results for COc1ccc(NC(=O)C2C3C=CC4(O3)C2C(=O)N(CCCN2CCCCC2)C4C(=O)NC2CCCC(C)C2C)cc1 (stereo not given) ?
Pf growth 48h: -14%; Vaccinia Venus: -20%; AMA1-RON2 inh: 13%; Vaccinia mCherry: inconclusive; Pf growth 96h: -9%

Results for CCOc1ccc(-n2c(SCC(=O)Nc3cccc(Cl)c3)nc3c(oc4ccccc43)c2=O)cc1 ?
Vaccinia Venus: -3%; Vaccinia mCherry: -3%
